The inhibition is the change of the read-out against control, counted positive when it falls.

The target in assay [1] is Mitogen-activated protein kinase kinase kinase kinase 4 (Homo sapiens) (UniProt O95819). To be noted: at 1 µM.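 Also: reported figure is an averaged inhibition value.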
Assay [2] has as its target Dual specificity mitogen-activated protein kinase kinase 1 (Homo sapiens) (UniProt Q02750). To be noted: at 0.1 µM.
Assay [3] has the same target. The note with it: at 1 µM.
The target in assay [4] is Misshapen-like kinase 1 (Homo sapiens) (UniProt Q8N4C8). The note with it: at 0.1 µM.
Assay [5] shares this target. To be noted: at 1 µM.
In assay [6] the target is T1, Serine/threonine-protein kinase 4 (Homo sapiens) (UniProt Q13043).
T1 sequence (whole entry): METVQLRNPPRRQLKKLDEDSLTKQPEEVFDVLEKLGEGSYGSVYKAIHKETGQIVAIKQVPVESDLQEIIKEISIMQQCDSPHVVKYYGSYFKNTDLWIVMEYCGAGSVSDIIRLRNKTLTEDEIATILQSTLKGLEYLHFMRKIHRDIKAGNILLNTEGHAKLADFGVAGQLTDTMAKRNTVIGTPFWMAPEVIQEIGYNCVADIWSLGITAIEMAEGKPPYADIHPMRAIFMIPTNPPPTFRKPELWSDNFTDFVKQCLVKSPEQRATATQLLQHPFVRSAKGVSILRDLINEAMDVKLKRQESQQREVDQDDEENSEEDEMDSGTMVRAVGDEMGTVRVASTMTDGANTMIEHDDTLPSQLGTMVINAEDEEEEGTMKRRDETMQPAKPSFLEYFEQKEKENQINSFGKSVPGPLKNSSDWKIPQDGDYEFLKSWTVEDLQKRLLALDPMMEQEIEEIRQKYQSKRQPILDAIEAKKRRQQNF
To be noted: at 0.1 µM.

Assay [7] deals with T1, Serine/threonine-protein kinase 4 (Homo sapiens). The note with it: at 1 µM.
In assay [8] the target is T2, Serine/threonine-protein kinase 3 (Homo sapiens) (UniProt Q13188).
T2 sequence (whole entry): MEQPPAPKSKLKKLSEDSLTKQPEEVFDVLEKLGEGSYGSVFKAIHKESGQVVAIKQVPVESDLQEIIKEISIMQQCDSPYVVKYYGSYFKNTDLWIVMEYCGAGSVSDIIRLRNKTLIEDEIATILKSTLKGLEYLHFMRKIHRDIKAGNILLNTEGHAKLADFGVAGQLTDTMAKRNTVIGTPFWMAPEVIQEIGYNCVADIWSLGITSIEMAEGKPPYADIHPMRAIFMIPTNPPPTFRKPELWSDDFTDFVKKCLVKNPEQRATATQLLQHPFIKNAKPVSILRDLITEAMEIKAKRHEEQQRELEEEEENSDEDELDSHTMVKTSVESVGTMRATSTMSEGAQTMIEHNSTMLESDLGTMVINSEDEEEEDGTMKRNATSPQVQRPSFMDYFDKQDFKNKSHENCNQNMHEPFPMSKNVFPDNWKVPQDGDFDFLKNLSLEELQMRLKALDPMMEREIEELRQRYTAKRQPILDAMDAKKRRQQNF
The note with it: at 0.1 µM.

The target of assay [9] is T2, Serine/threonine-protein kinase 3 (Homo sapiens). To be noted: at 1 µM.
The target in assay [10] is Serine/threonine-protein kinase 26 (Homo sapiens) (UniProt Q9P289). To be noted: at 0.1 µM.
Assay [11] shares this target. To be noted: at 1 µM.
Assay [12] concerns the target Serine/threonine-protein kinase PAK 1 (Homo sapiens) (UniProt Q13153). The note with it: at 0.1 µM.
For assay [13] the target is unchanged. The note with it: at 1 µM.
Assay [14] deals with Serine/threonine-protein kinase PAK 2 (Homo sapiens) (UniProt Q13177). To be noted: at 0.1 µM.
The target is the same in assay [15]. To be noted: at 1 µM.
The target in assay [16] is Serine/threonine-protein kinase PAK 3 (Homo sapiens) (UniProt O75914). The note with it: at 0.1 µM.
Assay [17] shares this target. To be noted: at 1 µM.
In assay [18] the target is Serine/threonine-protein kinase PAK 5 (Homo sapiens) (UniProt Q9P286). The note with it: at 0.1 µM.
For assay [19] the target is unchanged. To be noted: at 1 µM.
Assay [20] addresses Serine/threonine-protein kinase PAK 6 (Homo sapiens) (UniProt Q9NQU5). To be noted: at 0.1 µM.

Molecules are shown by their SMILES.

Sequence of Serine/threonine-protein kinase 26 (Homo sapiens) (Q9P289 2-416 limits assumed): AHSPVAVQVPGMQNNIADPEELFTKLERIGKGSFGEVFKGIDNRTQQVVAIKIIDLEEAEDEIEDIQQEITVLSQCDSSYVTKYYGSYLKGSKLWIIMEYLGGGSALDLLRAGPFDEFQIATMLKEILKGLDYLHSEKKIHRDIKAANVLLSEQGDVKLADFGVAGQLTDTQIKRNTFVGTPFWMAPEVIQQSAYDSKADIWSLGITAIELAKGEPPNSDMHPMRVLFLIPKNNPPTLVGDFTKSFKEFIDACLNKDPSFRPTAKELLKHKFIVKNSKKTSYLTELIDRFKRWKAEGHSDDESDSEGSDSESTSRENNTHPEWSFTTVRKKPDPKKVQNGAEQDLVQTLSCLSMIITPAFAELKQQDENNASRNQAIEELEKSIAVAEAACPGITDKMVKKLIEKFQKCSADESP
Sequence of Mitogen-activated protein kinase kinase kinase kinase 4 (Homo sapiens) (O95819 2-1239 limits assumed): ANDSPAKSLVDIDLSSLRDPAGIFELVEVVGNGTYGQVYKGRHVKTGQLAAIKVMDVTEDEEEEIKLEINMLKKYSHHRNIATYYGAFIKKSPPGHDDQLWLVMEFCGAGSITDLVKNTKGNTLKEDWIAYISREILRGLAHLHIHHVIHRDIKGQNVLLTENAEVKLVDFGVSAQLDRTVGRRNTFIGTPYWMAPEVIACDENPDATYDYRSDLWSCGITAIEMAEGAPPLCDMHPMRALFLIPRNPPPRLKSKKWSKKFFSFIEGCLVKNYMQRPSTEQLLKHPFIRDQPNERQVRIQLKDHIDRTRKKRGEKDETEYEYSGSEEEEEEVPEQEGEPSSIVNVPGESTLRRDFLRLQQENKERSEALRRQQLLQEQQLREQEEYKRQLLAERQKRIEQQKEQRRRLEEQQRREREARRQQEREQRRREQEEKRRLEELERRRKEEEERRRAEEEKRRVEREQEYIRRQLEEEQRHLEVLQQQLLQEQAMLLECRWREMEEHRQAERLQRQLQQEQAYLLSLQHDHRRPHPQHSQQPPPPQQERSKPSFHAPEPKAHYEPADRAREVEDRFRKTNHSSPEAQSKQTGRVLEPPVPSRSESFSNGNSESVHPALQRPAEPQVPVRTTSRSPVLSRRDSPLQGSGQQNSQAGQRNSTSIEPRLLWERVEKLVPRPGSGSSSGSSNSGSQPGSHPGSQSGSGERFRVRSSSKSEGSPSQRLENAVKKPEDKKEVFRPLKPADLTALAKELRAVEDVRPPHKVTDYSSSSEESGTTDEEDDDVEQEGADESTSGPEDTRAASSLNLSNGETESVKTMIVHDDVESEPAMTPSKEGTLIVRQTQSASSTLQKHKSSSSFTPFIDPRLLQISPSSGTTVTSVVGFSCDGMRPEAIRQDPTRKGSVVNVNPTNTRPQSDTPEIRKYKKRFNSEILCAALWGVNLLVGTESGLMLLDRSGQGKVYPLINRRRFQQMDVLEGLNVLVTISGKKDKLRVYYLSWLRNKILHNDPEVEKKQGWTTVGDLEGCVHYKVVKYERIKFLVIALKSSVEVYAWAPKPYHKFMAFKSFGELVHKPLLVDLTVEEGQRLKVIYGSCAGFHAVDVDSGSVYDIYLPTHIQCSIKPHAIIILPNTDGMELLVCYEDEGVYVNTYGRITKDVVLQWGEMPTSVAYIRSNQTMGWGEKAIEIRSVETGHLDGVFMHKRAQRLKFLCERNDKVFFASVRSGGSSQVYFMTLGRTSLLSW
Sequence of Serine/threonine-protein kinase PAK 2 (Homo sapiens) (Q13177 whole entry): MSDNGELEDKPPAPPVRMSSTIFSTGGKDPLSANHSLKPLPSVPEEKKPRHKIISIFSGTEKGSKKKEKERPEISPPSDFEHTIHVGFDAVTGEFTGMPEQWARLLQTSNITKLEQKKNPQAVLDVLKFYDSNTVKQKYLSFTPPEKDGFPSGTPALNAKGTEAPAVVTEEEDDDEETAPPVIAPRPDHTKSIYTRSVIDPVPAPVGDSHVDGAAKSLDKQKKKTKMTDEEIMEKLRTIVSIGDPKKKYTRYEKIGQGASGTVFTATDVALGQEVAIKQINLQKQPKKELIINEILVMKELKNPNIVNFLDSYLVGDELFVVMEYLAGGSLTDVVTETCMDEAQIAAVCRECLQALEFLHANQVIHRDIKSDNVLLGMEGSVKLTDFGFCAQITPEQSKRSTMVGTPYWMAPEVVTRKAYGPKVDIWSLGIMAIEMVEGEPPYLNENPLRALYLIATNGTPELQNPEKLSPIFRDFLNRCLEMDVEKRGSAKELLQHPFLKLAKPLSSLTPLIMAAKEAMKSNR
Sequence of Serine/threonine-protein kinase PAK 5 (Homo sapiens) (Q9P286 whole entry, looked up): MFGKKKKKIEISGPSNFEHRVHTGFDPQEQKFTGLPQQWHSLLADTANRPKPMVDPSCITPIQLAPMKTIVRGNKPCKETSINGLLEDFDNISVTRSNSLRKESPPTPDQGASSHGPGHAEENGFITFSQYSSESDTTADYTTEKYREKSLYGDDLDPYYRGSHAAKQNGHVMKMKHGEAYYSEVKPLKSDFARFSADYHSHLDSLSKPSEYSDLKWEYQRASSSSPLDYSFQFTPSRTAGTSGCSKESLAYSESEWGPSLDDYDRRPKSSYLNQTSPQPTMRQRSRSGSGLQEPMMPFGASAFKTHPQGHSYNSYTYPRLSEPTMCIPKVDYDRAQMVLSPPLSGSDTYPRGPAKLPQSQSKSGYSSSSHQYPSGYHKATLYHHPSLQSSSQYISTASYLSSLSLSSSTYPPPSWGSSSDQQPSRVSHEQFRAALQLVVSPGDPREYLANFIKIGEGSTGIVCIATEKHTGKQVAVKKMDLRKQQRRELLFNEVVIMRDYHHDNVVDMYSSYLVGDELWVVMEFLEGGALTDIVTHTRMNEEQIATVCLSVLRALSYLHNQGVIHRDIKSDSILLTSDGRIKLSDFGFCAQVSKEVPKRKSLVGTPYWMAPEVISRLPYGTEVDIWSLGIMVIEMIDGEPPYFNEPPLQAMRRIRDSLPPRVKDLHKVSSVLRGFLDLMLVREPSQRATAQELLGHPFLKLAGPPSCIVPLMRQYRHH
Sequence of Misshapen-like kinase 1 (Homo sapiens) (Q8N4C8 whole entry, looked up): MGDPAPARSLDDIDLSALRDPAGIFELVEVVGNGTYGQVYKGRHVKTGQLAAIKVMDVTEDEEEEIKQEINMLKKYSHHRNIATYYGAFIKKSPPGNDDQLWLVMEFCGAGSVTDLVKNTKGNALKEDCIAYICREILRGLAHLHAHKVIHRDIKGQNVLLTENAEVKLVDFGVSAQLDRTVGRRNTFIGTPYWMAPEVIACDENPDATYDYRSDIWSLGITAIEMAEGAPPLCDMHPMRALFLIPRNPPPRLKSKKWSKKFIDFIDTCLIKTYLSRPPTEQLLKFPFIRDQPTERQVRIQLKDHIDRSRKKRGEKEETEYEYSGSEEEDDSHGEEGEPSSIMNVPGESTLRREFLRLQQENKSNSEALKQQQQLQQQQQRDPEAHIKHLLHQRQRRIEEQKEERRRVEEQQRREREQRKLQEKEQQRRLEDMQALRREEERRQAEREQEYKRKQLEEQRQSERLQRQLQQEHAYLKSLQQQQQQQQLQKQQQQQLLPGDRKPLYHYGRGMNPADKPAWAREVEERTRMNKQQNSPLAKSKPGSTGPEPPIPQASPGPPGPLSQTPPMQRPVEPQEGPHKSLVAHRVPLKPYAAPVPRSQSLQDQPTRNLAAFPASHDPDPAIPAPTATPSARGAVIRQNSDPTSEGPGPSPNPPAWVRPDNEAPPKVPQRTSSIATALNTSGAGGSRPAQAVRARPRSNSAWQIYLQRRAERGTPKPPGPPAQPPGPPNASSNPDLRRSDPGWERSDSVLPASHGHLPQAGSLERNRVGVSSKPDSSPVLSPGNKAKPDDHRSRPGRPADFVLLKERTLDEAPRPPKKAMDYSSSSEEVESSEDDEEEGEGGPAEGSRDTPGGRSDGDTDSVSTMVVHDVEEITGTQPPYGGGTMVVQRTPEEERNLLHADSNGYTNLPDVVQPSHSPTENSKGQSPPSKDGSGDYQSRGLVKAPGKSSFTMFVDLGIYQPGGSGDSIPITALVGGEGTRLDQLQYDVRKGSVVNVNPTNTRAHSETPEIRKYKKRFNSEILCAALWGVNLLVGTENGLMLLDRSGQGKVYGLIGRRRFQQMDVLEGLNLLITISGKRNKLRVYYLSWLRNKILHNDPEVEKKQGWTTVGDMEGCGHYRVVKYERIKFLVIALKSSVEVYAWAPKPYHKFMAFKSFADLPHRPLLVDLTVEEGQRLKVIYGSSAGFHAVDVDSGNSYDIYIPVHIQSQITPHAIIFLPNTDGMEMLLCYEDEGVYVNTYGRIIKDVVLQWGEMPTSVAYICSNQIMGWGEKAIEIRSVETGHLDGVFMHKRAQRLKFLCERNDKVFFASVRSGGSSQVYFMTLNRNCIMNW
Sequence of Serine/threonine-protein kinase PAK 1 (Homo sapiens) (Q13153 whole entry): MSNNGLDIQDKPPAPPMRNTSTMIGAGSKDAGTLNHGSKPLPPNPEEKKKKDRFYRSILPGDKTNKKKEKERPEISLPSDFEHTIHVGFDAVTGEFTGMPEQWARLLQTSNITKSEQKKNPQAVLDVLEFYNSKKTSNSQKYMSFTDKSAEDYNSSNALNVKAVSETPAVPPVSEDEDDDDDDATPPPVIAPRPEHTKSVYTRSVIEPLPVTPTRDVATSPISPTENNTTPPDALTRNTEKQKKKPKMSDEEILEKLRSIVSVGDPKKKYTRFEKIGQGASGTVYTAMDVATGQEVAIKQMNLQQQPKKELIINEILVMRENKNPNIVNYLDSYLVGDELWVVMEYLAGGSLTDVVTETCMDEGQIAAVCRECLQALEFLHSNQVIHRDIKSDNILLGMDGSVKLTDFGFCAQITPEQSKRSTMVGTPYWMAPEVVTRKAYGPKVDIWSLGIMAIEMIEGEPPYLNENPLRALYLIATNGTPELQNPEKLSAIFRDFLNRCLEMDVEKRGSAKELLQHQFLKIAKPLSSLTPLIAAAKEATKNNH

Take `O=C(Nc1n[nH]c2cc(-c3ccccc3)ccc12)C1CC1`: the inhibition in [1] came to 74.2%; in assay [2] it was 4.67%; in assay [3] it was 3.62%; in assay [4], 21.4%; in [5] it was 64.5%; in [6], 4.78%. The inhibition in [7] was 6.38%; in assay [8], 5.18%; in assay [9] it was 6.35%; in assay [10], -2.61%; in assay [11] it was -4.03%; in assay [12], 7.59%. In addition, the inhibition in assay [13] came out at 7.76%; in assay [14] it was 1.44%; in [15], 2.41%; in assay [16], 5.22%; in assay [17], 6.01%; in [18], 0.11%. Moreover, the inhibition was -0.04% in assay [19] and 5.51% in assay [20].

Turning to `CCS(=O)(=O)c1ccc(OC)c(Nc2ncc(-c3cccc(-c4ccccc4F)c3)o2)c1`, the inhibition is 7.49% in [1]; -1.1% in assay [2]; -0.23% in assay [3]; 1.27% in assay [4]; 6.72% in assay [5]; -0.24% in assay [6]. The inhibition is 0.6% in assay [7]; 0.7% in assay [8]; -0.3% in [9]; 0.48% in assay [10]; -0.27% in assay [11]; -2.19% in [12]. The inhibition in assay [13] is -0.96%; in assay [14], -1%; in assay [15] it was -0.6%; in assay [16] it was -0.65%; in [17], -0.27%; in assay [18], 6.6%. Moreover, the inhibition is 2.9% in [19] and 12.3% in assay [20].

As for `COc1cc(Nc2ncc3c(C)nc(-c4cccc(C(F)(F)F)c4)n3n2)cc(OC)c1OC`, the inhibition is 34% in assay [1]; 4.45% in [2]; 10.7% in [3]; 10.5% in [4]; 29.2% in [5]; 7.12% in assay [6]. Besides, the inhibition was 17.8% in [7]; 6.69% in assay [8]; 13.2% in assay [9]; 0.97% in assay [10]; 5.84% in assay [11]; 6.01% in assay [12]. The inhibition was 8.56% in assay [13]; 1.46% in [14]; 2.81% in assay [15]; 3.31% in assay [16]; 7.5% in assay [17]; 5.75% in [18]. Besides, the results for the inhibition in assay [19] and in [20] were 15.9% and -0.28%, respectively.

With `CCN(CC)Cc1ccc(Nc2nccc(-c3cnn4ncccc34)n2)cc1`, the inhibition in assay [1] was 20.4%; in assay [2], 3.09%; in [3], 13.1%; in [4], 5.68%; in assay [5] it was 17%; in assay [6] it was 1.35%. Further, the inhibition in assay [7] was 15.9%; in assay [8] it was 5.43%; in [9], 9.79%; in assay [10], -1.89%; in assay [11] it was 0.74%; in assay [12] it was 5.45%. Besides, the inhibition amounted to 9.08% in assay [13]; 1.19% in assay [14]; 3.41% in assay [15]; 4.82% in [16]; 6% in assay [17]; 1.9% in [18]. Further, the inhibition in assay [19] amounted to 5.43%.

For the molecule `Fc1ccc(-c2ncn(C3CCNCC3)c2-c2ccnc(Oc3ccc4c(c3)OCO4)n2)cc1`, the inhibition was 7.72% in [1]; 4.99% in assay [2]; 8.82% in assay [3]; 5.95% in assay [4]; 12% in [5]; 4.76% in assay [6]. Moreover, the inhibition in assay [7] is 8.51%; in assay [8], 6.72%; in assay [9] it was 10.8%; in [10], -1.94%; in assay [11], -0.15%; in assay [12] it was 6.43%. In addition, the inhibition in assay [13] is 8.06%; in [14], 2.45%; in assay [15], 2.56%; in [16], 6.04%; in assay [17], 6.56%; in [18], 1.45%. The values for the inhibition in assay [19] and in assay [20] were 2.03% and 1.43%, respectively.

For `CCc1cccc(CC)c1/C=C/c1cncc(C(=O)NC)c1`, the inhibition in [1] was 7.49%; in assay [2], 2.63%; in assay [3], 2.68%; in assay [4], 3.66%; in assay [5] it was 6.06%; in assay [6], 5.37%. The inhibition in assay [7] is 5.19%; in [8], 5.6%; in [9], 3.95%; in assay [10] it was -0.96%; in assay [11], -4.27%; in assay [12], 6.83%. The inhibition in assay [13] turned out to be 2.08%; in [14] it was 2.1%; in assay [15] it was 1.76%; in assay [16] it was 2.61%; in assay [17], 3.43%; in [18], 8.04%. The inhibition in [19] is -1.06%; in assay [20] it was -5.49%.

Values taken from ChEMBL document CHEMBL1961873, “Compounds: GSK PKIS; Assays: Nanosyn kinase panel” (2012).
